Bioassay records as filed in PubChem.
Sfp PPTase inh: Sfp phosphopantetheinyl transferase inhibition. 3.5% of 310,000 active. Q9F4F7. Biochemical Sfp PPTase activity, qHTS. Potency, µM, without a hit: largest response in the series, negative = inhibition, usual class: inhibitors;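 note: the enzyme is Sfp with the accession as filed and its product quenches rhodamine fluorescence; 0% = enzyme reaction without inhibitor and -100% = no enzyme wells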
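Compounds were incubated with enzyme (final 15 nM) for 15 min at room temperature before substrate addition started the reaction. Fluorescence at 525 nm excitation, 598 nm emission was recorded immediately and after 30 minutes.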
BAZ2B inh: blocks human BAZ2B. 4.4% of 360,000 active. AlphaScreen BAZ2B-H3K14Ac peptide displacement. AID 504333. Potency, µM (titrated, usually from 114 µM), without a hit: at the top dose activity change, negative = inhibition, most hits filed as inhibitors; note: % is set by controls: 0 for no effect and ±100 for the full control effect; nearly all actives have a fitted effect of over 60% in size
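Multi-concentration screen (max 110 uM) measuring displacement of acetylated histone H3 peptide from BAZ2B by AlphaScreen, using 50 nM protein, 50 nM peptide and 10 ug/mL streptavidin donor plus Ni-chelate acceptor beads.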
JMJD2A Tudor: blocks the human JMJD2A Tudor domain. O75164. AlphaScreen JMJD2A-Tudor / H3K4me3 peptide binding. Potency, µM (highest dose often 114 µM), for inactives: at the highest dose activity change, negative = inhibition, usual class: inhibitors. 4.4% of 390,000 active; note: % is set by controls: 0 for no effect and ±100 for the full control effect; nearly all actives have a fitted effect of over 50% in size
HP1b chromo inh: HP1-beta chromodomain-methylated histone interaction inhibition. Potency, µM (titrated, usually from 114 µM), inactives show at the highest dose activity change, negative = inhibition, most hits filed as inhibitors. 0.56% of 390,000 active. P83916. AlphaScreen HP1-beta / biotin-H3K9me3 peptide binding; note: nearly all actives have a fitted effect of over 70% in size
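Compound inhibition of the preformed complex between 50 nM HP1-beta and 50 nM biotinylated H3K9me3 peptide was read by AlphaScreen. Buffer was PBS pH 7.4 with 0.01% Tween-20. Incubations ran 30 min at room temperature, with 10 ug/mL donor/acceptor beads.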
G9a inh: G9a (human) methyltransferase inhibition; 8.8% of 350,000 active; G9a H3K9 monomethylation, AlphaScreen, 2 h; Potency, µM (top dose mostly 102 µM), inactives show top-dose activity, negative = inhibition, most hits filed as inhibitors; AID 504332; note: % is set by controls: 0 for no effect and ±100 for the full control effect; nearly all actives have a fitted effect of over 75% in size
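Signal arises when biotinylated H3K9 peptide, once monomethylated, bridges streptavidin donor and antibody-captured acceptor beads. Enzyme at 20 nM was preincubated 15 min with test compounds; peptide 500 nM and SAM 20 uM then reacted for 2 h.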
Starred values were filed as active, the others as inactive; ? = inconclusive; . = no result shown; ! = not active in a repeat; [ ] = dose if it differs, or a comment. Most compounds without a hit are left out; they make up all but 12% or so of the library. Calls come from the whole dose curve; as a rule, active = well fitted curve in the direction sought with a large enough effect; inconclusive = small, poorly fitted or top-dose-only effect, or another doubt; inactive = no such curve, though single readings can be large; an effect the other way counts as inactive or inconclusive. Potency is the fitted concentration of half-maximal effect.

SMILES | Sfp PPTase inh | BAZ2B inh | JMJD2A Tudor | HP1b chromo inh | G9a inh
CCC(C)NCCOc1ccccc1C (stereo not drawn) | 56µM* | 50µM* | 3.2µM* | ? | 2.8µM*
O=C1CCCc2c1cc(C(=O)O)c(=O)n2-c1ccccc1 | 9% | -11% | -13% | 3% | .
COc1ccc2oc(=O)c(C(=O)NCc3ccccc3)cc2c1 | 24% | 2% | -10% | 34% | 32%
CCC/C=C1\CCCOC(C(=O)NCc2ccc(C)o2)(C(F)(F)F)C1 (stereo not drawn) | 50µM* | . | -10% | 33% | .
COc1ccc(CCNC(=O)CN2C(=O)COc3ccccc32)cc1OC | . | 25% | -10% | 53% | 9%[59 µM]
COc1ccc(-c2coc3cc(O)cc(O)c3c2=O)cc1 | 50µM*! | -24% | -20% | 9% | -3%
Cc1ccc(-c2nc3ccccn3c2Nc2ccc3c(c2)OCO3)cc1 | . | 18µM* | 25µM* | ? | 10µM*
Cc1ccc(NC(=O)CSc2nnc(-c3ccc(Br)cc3)o2)c(C)c1 | . | 4% | -7% | 71% | -1%[59 µM]
COCCN1C(=O)C(=O)/C(=C(/O)c2ccc(S(=O)(=O)N3CCOCC3)cc2)C1c1cccc(O)c1 (stereo not drawn) | 0% | ? | -29% | 65% | -26%
COCCN=C1NN=C(c2cc(C)n(CC3CCCO3)c2C)CS1 (stereo not drawn) | -29% | -15% | -33% | -20% | ?
COc1cccc(C(=O)Oc2ccccc2/C=C\C(=O)c2cc3ccccc3o2)c1 | ? | ? | -31% | 6% | 11µM*
CC(C)NC(=O)CCCn1cc([N+](=O)[O-])cn1 | -5% | -11% | -17% | 32% | 50µM*
CCC(=O)N1c2ccccc2CC1C(=O)NCCc1ccc(OC)c(OC)c1 (stereo not drawn) | . | -10% | -2% | 23% | 20%[59 µM]
O=C(Nc1ccccc1)N(Cc1ccc(F)cc1)c1ccccn1 | . | 67% | 71% | 97% | 41%[59 µM]
NC(=O)c1ccc(NC(=O)CN2CCN(S(=O)(=O)c3ccc4c(c3)OCCO4)CC2)cc1 | . | 5% | -6% | 22% | 10%[2.33 µM]
CCOC(=O)N1CCc2c(sc3c2C(=O)NC(c2ccc(C(=O)OC)cc2)N3)C1 (stereo not drawn) | . | 1% | -6% | 28% | 10%[59 µM]
COc1ccc(CCNc2oc(Cc3cccc4ccccc34)nc2C#N)cc1OC | 14% | ? | ? | ? | ?
COc1cccc(N(CC(=O)NC(C)c2ccccc2)S(C)(=O)=O)c1 (stereo not drawn) | -9% | 3% | -14% | 31% | -4%[0.0925 µM]
O=C(Nc1cc(S(=O)(=O)N2CCOCC2)ccc1O)c1ccco1 | 56µM* | -27% | -3% | -22% | 42%[0.501 µM]
Cc1ccc(S(=O)(=O)NNC(=O)CCCCC(=O)NNS(=O)(=O)c2ccc(C)cc2)cc1 | 17% | -12% | -4% | 44% | 45µM*
O=C(Nc1ccccc1O)N1c2ccccc2Sc2ccccc21 | -2% | -28% | ? | 0% | 7%
CN1CCN(C(c2ccc(C(F)(F)F)cc2)c2ccc3cccnc3c2O)CC1 (stereo not drawn) | -2% | 40µM* | 56µM* | ? | 7.9µM*
CCOC(=O)c1[nH]c(=O)[nH]c1CNc1ccccc1C#N | 22% | -7% | -10% | 31% | -6%
CC1(C)O[C@H]2[C@@H](O1)[C@@H](C(=O)Nc1ccccc1O)O[C@@H]1OC(C)(C)O[C@@H]12 | . | 2% | 1% | 44% | 1µM*
CC(C)NC(=O)N(C)C[C@H]1Oc2ccc(NS(=O)(=O)c3cn(C)cn3)cc2C(=O)N([C@H](C)CO)C[C@@H]1C | . | . | 40µM* | -22% | .
Cc1onc(C(=O)Nc2c(C)n(C)n(-c3ccccc3)c2=O)c1[N+](=O)[O-] | 79µM* | ? | -18% | -9% | .
Cc1ccccc1CN1CCN(CC2CC2)CC1CCO (stereo not drawn) | 8% | 10% | -14% | 35% | 20%
CCNc1nc(NCC)nc(SCCOC(=O)COc2ccc(Cl)cc2Cl)n1 | 5% | 10% | 1% | 45% | -3%
CCSc1ccccc1C(=O)N=C1NC(=O)CC2C(=O)NCCN12 (stereo not drawn) | -1% | -16% | -6% | 25% | -5%
